Experimental data reported in PubChem BioAssay AID743395 (Broad Institute, 2014).
Out of some 1,200 compounds screened, about 480 (40%) were called active. The set was probably picked from earlier hits. Not all results are given here. Results with a measured potency or affinity are listed apart. Values without a mark were called inactive. How the calls were made is not given here.

Test: viability loss in human hepatoma cells – cell-based, CellTiter-Glo luminescence, cherry-pick, set 2, cytotoxicity control, dose response (AID 743395);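 further: 0% = neutral control wells and -100% = positive control wells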
Conditions: HepG2 viability, CellTiter-Glo ATP luminescence, 72 h; series mostly up to 26 µM; activity change, negative = cytotoxicity: at the top concentration

| Structure (SMILES) | activity change, negative = cytotoxicity |
| --- | --- |
| CN[C@H]1CCc2cc(OC)c(OC)c(OC)c2-c2ccc(N(C)CC(OC)OC)c(=O)cc21 | -9.88% |
| COc1c(O[C@@H]2O[C@H](CO)[C@@H](O)[C@H](O)[C@H]2O)cc2c(c1OC)-c1ccc(SC)c(=O)cc1C(NC(C)=O)CC2 (some centres undefined) | 4.6% |
| CCN(CC)c1ccc2c(cc1=O)[C@@H](NC)CCc1cc(OC)c(OC)c(OC)c1-2 | -9.08% |
| CO[C@H]1CN(C)C(=O)c2cc(NC(C)=O)ccc2OC[C@H](C)N(C(=O)c2ccncc2)C[C@H]1C | -5.17% |
| CCOC(=O)CSC1=C(C#N)C(c2ccc(C)s2)CC(=O)N1 (centres undefined) | -40.3% |
| CN(C(=O)c1ccccc1OC1CCN(S(C)(=O)=O)CC1)C1CCOC1 (centres undefined) | -1.38% |
| COCCOC(=O)c1[nH]c2c(c1C)C(=O)CC(c1cccs1)C2 (centres undefined) | -10.6% |
| O=C1C=CN(C2OC(CO)C(O)C2O)C(=O)C1 (centres undefined) | -15.5% |
| Nc1ccn([C@H]2C[C@H](O)[C@@H](CO)O2)c(=O)n1 | 1.56% |
| Nc1ccn([C@@H]2O[C@H](C(=O)NCC(F)(F)F)[C@@H](O)[C@H]2O)c(=O)n1 | -8.42% |
| Cc1ccc(C(=O)OCC(=O)NCc2cc(C)c(O)c(C)c2)cc1S(=O)(=O)N1CCCCC1 | 6.09% |
| CC(OC(=O)CCCC(=O)Nc1ccc(F)cc1)C(=O)c1ccccc1 (centres undefined) | 10.3% |
| CC1Cc2ccccc2N1S(=O)(=O)c1cccc(C(=O)N2CCN(c3ncccn3)CC2)c1 (centres undefined) | -22.5% |
| COc1ccccc1N1CCN(C(CNS(=O)(=O)c2cccs2)c2cccnc2)CC1 (centres undefined) | -8.06% |
| CN(C[C@H](Cc1ccccc1)N(C[C@H](Cc1ccccc1)N(CCC(C)(C)C)N=O)N=O)N=O | -0.701% |
| O=C1c2cccc3c(O)ccc(c23)C(=O)N1c1ccc(Cl)cc1 | -9.52% |
| N#CC1=C(N)OC2=C(CCc3ccccc32)C1c1ccccc1Cl (centres undefined) | 3.32% |
| COc1nc(N)nc(NC(=O)c2cccs2)c1N=O | -14.8% |
| Cc1ccc(Cc2c(-c3ccc(C)cc3)nc3c(C)cc(Br)cn23)cc1 | -4.39% |
| CC(C)(C)NC(=O)c1cccc2c1-c1ccccc1C2=O | -12.1% [at 8 µM] |
| CC1=C(C(=O)NC2CCCCC2C)C2(CCC(C)CC2)OC1=O (centres undefined) | -13% |
| COc1ccc(C(C#N)CC(=O)c2ccc3c(c2)OCO3)cc1OC (centres undefined) | -3.73% |
| Cc1cc(Br)cn2c(Cc3ccsc3)c(-c3ccc(F)cc3)nc12 | 0.336% |
| COc1ccc(C(=O)Nc2ccc(NC(=O)c3cccc(F)c3)cn2)cc1 | -8.34% |
| Cc1cccc(OCC(=O)NNC(=O)c2ccc3nc[nH]c3c2)c1 | -11.2% |

| Structure (SMILES) | activity change, negative = cytotoxicity |
| --- | --- |
| COc1ccc(C(=O)OCc2nc(N)nc(Nc3ccccc3C)n2)cc1OC | -13.4% |
| COc1ccc(NC(=O)c2ccc(OCC3CCCO3)cc2)cc1OC (centres undefined) | 0.664% |
| CC(OC(=O)c1ccc(Cl)nc1)C(=O)NC(C)(C)C (centres undefined) | -2.04% |
| NS(=O)(=O)c1cc(C2(O)NC(=O)c3ccccc32)ccc1Cl (centres undefined) | -3.58% |
| CCNC(=O)C[C@@H]1C=C[C@@H](NC(=O)NC2CCCCC2)[C@H](CO)O1 | -3.27% |
| O=C(CSC1=NCCN1)Nc1cccc([N+](=O)[O-])c1 | -21.5% |
| COc1ccc([C@@H]2[C@@H]3C(=O)N(C(C)(C)C)C(=O)[C@@H]3[C@]3(Cc4ccccc4)C(=O)N(c4ccc(C(F)(F)F)cc4)C(=O)N23)cc1 | -20.1% |
| CCc1ccccc1N(C)S(=O)(=O)c1ccc(-c2cc(C)no2)s1 | -15% |
| Cc1ccc(OCCC(=O)NNC(=O)c2ccc(Br)cc2)cc1 | -3.58% |
| O=C(NCCCN1CCOCC1)c1cc(S(=O)(=O)N2CCOCC2)c(Cl)cc1Cl | -1.37% |
| O=C(NCCCN1CCOCC1)c1sc2cc(Cl)ccc2c1Cl | -1.96% |
| CN(C)CCCN1c2ccccc2Sc2ccccc21 | -24.3% |
| COC(=O)C1CC23C=CCN4CCC5(c6ccccc6NC15C2C)C43 (centres undefined) | -14.9% |
| COc1ccc(C(=O)NCC(c2ccco2)N2CCc3ccccc32)cc1 (centres undefined) | -17.2% |
| COc1ccccc1NC(=O)C(=O)NCC(c1ccco1)N1CCc2ccccc21 (centres undefined) | 6.66% |
| CCCc1nc(SC2CCCC2)c2c(=O)n(C)c(=O)n(C)c2n1 | -17.4% |
| COc1ccc(NCC(=O)n2c(C)c(C)c3ccccc32)cc1 | -2.65% |
| COc1cc(OC)cc(C(=O)N2CC(=O)Nc3ccccc32)c1 | -14% |
| COc1ccc(/C=C2/CCCc3ccccc3C2=O)cc1 | -22.7% |
| COC(=O)c1cn(C(=O)c2ccc(C)cc2C)c2ccccc12 | -20.2% |
| O=C(NCc1cccnc1)c1cc(C2CCCCN2C(=O)CCCc2ccccc2)on1 (centres undefined) | -5.42% |
| CCCOCCOC(=O)c1[nH]c2c(c1C)C(=O)CC(c1cc(OC)ccc1OC)C2 (centres undefined) | 1.47% |
| COc1ccccc1/C=N/NC(=O)c1cc2c(OC)c(OC)ccc2[nH]1 | -8.24% |
| Cc1ccc(C)c(NC(=O)CCC(=O)N/N=C/c2cc([N+](=O)[O-])ccc2O)c1 | -10.3% |
